# Shn3 3UTR inh: inhibitors of Schnurri-3 3'UTR reporter in osteoblasts | Clone20 osteoblast Shn3 3'UTR firefly luciferase, 24 h | inhibition, % at 12.5 µM | actives 0.52% (n = 360,000) | AID 588674;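 active = mean inhibition of at least 75% with every replicate also reaching 75%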;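 note: 0% = median of neutral control wells and 100% = pilot-screen positive control compound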
# Beta cell apopt: beta cell apoptosis inhibition. INS-1E cytokine-induced death, ATP luminescence, 48 h; percent of positive-control rescue, neutral wells zero. protection from apoptosis, % (no concentration beside the values). actives 0.8% (n = 300,000). AID 435005;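 active = Every replicate reaches about 75%, or at least half do and their mean reaches it too, limit read from the data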;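 note: 0% = cytokine-treated negative control wells and 100% = positive control rescue; higher means more ATP so stronger rescue from cytokine killing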
# PAX8 inh HTS: inhibitors of PAX8 transcriptional activity in RMG-I cells; RMG-I TPO-luciferase reporter, SteadyGlo, 24 h; inhibition, % at 12.6 µM; actives 1.2% (n = 360,000); AID 652154;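 active = mean replicate inhibition at least 60% with every replicate also reaching 60%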;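 note: luciferase light reporting Pax8 driven TPO promoter activity; plate controls were median of neutral control wells for no effect and mitoxantrone controls for full effect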
# CSC inhib: cancer stem cell inhibition; cancer stem cell-like cells viability, luminescence; inhibition, % at 7.5 µM; actives 1.1% (n = 300,000); in the data active = inhibition above about 75%; tested in HMLE shEcad cells
# Mdm2-MdmX inh: human Mdm2/MdmX binding inhibition; O15151+Q00987; SaOS-2 split-luciferase Mdm2/MdmX complementation, luminescence; inhibition, % at 8 µM; actives 3% (n = 330,000);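 active = inhibition of at least 50% at 8 µM in the primary screen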
# Target sequence (O15151 whole entry, looked up): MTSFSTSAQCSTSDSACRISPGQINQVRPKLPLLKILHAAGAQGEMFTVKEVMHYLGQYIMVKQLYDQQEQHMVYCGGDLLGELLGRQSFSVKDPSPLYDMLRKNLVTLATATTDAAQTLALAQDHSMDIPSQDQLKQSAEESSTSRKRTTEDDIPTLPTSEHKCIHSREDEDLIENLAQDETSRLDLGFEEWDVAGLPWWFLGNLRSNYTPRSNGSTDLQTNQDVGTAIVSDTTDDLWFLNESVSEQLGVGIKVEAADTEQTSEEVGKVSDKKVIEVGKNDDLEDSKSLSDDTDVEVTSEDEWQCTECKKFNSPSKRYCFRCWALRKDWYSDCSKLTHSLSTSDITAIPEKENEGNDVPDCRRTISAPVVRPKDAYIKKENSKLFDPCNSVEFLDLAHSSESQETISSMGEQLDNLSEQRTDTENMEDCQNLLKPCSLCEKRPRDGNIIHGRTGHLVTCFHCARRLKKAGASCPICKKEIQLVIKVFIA
# Target sequence (Q00987 whole entry, looked up): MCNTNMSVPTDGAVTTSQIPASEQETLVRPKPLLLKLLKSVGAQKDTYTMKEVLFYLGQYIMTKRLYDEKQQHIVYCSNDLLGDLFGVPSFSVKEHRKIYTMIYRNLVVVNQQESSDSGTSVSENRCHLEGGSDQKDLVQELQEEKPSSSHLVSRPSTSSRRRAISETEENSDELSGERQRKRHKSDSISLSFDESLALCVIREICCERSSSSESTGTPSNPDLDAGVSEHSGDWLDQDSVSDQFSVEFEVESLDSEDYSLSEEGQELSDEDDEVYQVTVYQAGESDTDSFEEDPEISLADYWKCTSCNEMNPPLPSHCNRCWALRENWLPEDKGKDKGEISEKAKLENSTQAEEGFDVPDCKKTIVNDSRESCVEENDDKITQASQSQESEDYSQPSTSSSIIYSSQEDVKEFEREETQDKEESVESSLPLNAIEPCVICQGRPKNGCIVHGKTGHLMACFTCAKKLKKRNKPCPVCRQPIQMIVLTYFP
# Gli-Sufu block: Gli-Sufu pathway antagonism. Sufu-KO-LIGHT fibroblasts, Gli luciferase reporter luminescence. inhibition, % at 5 µM. actives 0.74% (n = 340,000);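 active = inhibition above about 55%, limit read from the data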;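 note: 0% = DMSO-treated cells and 100% = wells with medium but no cells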
# Gli antag conf: confirmation of Gli-SUFU pathway antagonists; actives 40% (n = 2,500); inhibition, % at 5 µM; Sufu-KO-LIGHT cells, Gli luciferase reporter, luminescence; AID 602428; shares compounds with Gli-Sufu block;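 active = mean inhibition at 5 µM reaching about 45%, limit read from the data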;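 note: plate controls were DMSO-treated cells for no effect and wells lacking cells for full effect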
# SufuKO cytotox: cytotoxic in Gli-SUFU antagonist counter-screen | shares compounds with Gli-Sufu block | Sufu-KO-LIGHT cells cytotoxicity, ATP luminescence | cytotoxicity, % at 5 µM | actives 32% (n = 2,500) | AID 651994;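 active = mean cytotoxicity at 5 µM above about 25%, limit read from the data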;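 note: cells exposed to compound overnight for roughly 16 to 18 hours; plate controls were DMSO wells with cells for no effect and medium without cells for full effect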
# Wnt3a cs: inhibits Wnt3a reporter, counter-screen for Gli-SUFU antagonists; inhibition, % at 6.25 µM; actives 20% (n = 2,500); shares compounds with Gli-Sufu block; Wnt-LIGHT cells, Wnt3a-driven luciferase reporter, luminescence;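 active = mean inhibition above about 25%, limit read from the data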
# An asterisk follows results filed as active; . = no result shown. An excerpt weighted towards active compounds, which were near 4% of everything screened.
SMILES,Shn3 3UTR inh,Beta cell apopt,PAX8 inh HTS,CSC inhib,Mdm2-MdmX inh,Gli-Sufu block,Gli antag conf,SufuKO cytotox,Wnt3a cs
CCOCCCNC(=O)c1ccc2c(c1)ncn2-c1ccccc1OC,6.6,-3.7,-61.8,-5.4,17.6,60.9*,10.7,11.5,-35.2
COc1ccc2sc(-c3ccccc3OC)c(-c3ccc(SC)cc3)c2c1,.,.,18.2,.,.,.,.,.,.
C[C@@H]1CCCCO[C@H](CN(C)C(=O)Nc2ccc3c(c2)OCO3)[C@H](C)CN([C@H](C)CO)C(=O)c2cc(NC(=O)Cc3ccccc3)ccc2O1,.,.,10.5,.,.,.,.,.,.
Cc1ccc(SC[C@H](C)CN2CC[C@H](C)CCC2=O)cc1,3.2,-4.8,-1.6,-5.0,16.3,3.0,.,.,.
Cc1cc(C)cc(-n2ccn(CC(=O)NCCc3ccccc3)c(=O)c2=O)c1,-32.0,-5.0,-4.3,16.6,-8.6,54.0,14.4,16.6,-20.4
C[C@H](CO)N1C[C@H](C)[C@H](CN(C)C(=O)NC2CCCCC2)Oc2ccc(NC(=O)CCCN(C)C)cc2C1=O,.,.,5.8,.,.,.,.,.,.
CC(C)(C)c1ccc(O)c(/C=N\O)c1,-25.4,1.9,-77.3,-11.1,8.4,-10.2,.,.,.
COc1ccc(CNc2cc(C)nc3ncnn23)c(OC)c1,76.5,41.2,.,-1.1,-21.0,52.1,46.0*,13.6,24.6
CCCC(Oc1ccc(Br)cc1)c1nc2c3cc(OC)c(OC)cc3nc(=S)n2[nH]1 (stereo not drawn),7.2,35.5,12.7,.,49.8,2.4,.,.,.
O=C(CSc1nc(C2CC2)nc2ccccc12)Nc1ccccc1,-8.7,-12.4,14.2,9.9,30.4,-10.0,.,.,.
Cc1cc(C)cc(NC(=S)N=Nc2c(O)n(C)c3ccc(S(=O)(=O)N4CCOCC4)cc23)c1,57.2,29.3,27.5,30.8,22.7,16.3,.,.,.
Cc1ccc(Cn2c(N3CCN(CCO)CC3)nc3c2c(=O)n(C)c(=O)n3C)cc1,5.3,-3.0,4.5,-10.0,16.8,50.9,15.2,8.2,-6.3
COC(=O)c1cc(C(=O)c2ccc(Cl)cc2)n2c(=O)/c(=C\N(C)C)sc12,-23.1,3.7,-10.4,42.6,24.0,57.5*,31.5,3.9,-84.4
O=C(Nc1nnc(-c2ccco2)o1)c1ccc2ccccc2c1,-1.8,.,7.0,11.0,5.0,96.7*,8.4,2.5,-14.4
C[C@@H]1CCCCO[C@H](CN(C)C)[C@@H](C)CN([C@H](C)CO)C(=O)c2cc(NC(=O)Nc3ccc4c(c3)OCO4)ccc2O1,.,.,-19.1,.,.,.,.,.,.
COc1ccc(NC(=O)Nc2ccc3c(c2)C(=O)N([C@H](C)CO)C[C@H](C)[C@@H](CN(C)Cc2ccc(C(F)(F)F)cc2)OCCCC[C@H](C)O3)cc1,.,.,49.8,.,.,.,.,.,.
COc1cccc(S(=O)(=O)Nc2ccc3c(c2)C(=O)N(C)C[C@@H](OC)[C@@H](C)CN(Cc2ccccc2F)[C@@H](C)CO3)c1,.,.,26.6,.,.,.,.,.,.
C[C@H]1CCCCO[C@H](CN(C)S(=O)(=O)c2ccc(Cl)cc2)[C@@H](C)CN([C@@H](C)CO)C(=O)c2cc(NC(=O)Nc3ccccc3)ccc2O1,.,.,31.5,.,.,.,.,.,.
O=C(O)c1ccc2cccnc2c1O,-6.4,3.5,6.3,5.0,4.5,3.4,.,.,.
CCCC(=O)N1CC2(CN(Cc3nccs3)C2)c2c([nH]c3cc(OC)ccc23)[C@@H]1CO,.,.,-1.7,.,.,.,.,.,.
C=CCn1c(CCC(O)COCCC)n[nH]c1=S (stereo not drawn),1.6,-2.7,-10.5,-5.0,-11.2,53.9,10.7,22.0,-21.1
O=C(N[C@@H]1CC[C@H](CC(=O)N2CCOCC2)O[C@H]1CO)c1ccc2c(c1)OCO2,.,.,3.9,.,.,.,.,.,.
c1ccc(Cn2c(-c3ccccc3)c[n+]3c2SCCC3)cc1,.,13.7,23.2,0.3,21.8,70.3*,67.1*,36.8*,11.2
CCOC(=O)N1CCN(Cc2nc3c(c(=O)n(C)c(=O)n3C)n2CCCc2ccccc2)CC1,5.1,0.2,.,-1.7,11.2,99.1*,18.8,0.9,-34.1
N#Cc1c(N)nc2c(c1-c1ccco1)CCCCC2,-11.8,-5.6,.,.,21.3,97.6*,27.4,18.9,-4.3
SMILES,Shn3 3UTR inh,Beta cell apopt,PAX8 inh HTS,CSC inhib,Mdm2-MdmX inh,Gli-Sufu block,Gli antag conf,SufuKO cytotox,Wnt3a cs
COc1cccc(-c2nc(NCCN3CCOCC3)c3ccccc3n2)c1O,2.7,.,5.8,6.2,20.0,98.4*,31.4,20.5,-70.1
N#C/C(=C\c1c(Cl)cccc1Cl)c1nn(-c2ccccc2)c(-n2cccc2)c1C#N,18.1,26.5,22.2,63.5,-8.3,11.6,.,.,.
CC1(C)CC(=O)c2sc(NC(=O)Cc3cccs3)nc2C1,-28.4,-1.8,-50.8,-8.5,9.1,-9.2,.,.,.
Cc1ccc(S(=O)(=O)N2CCC(=O)N(CCOCc3ccc(C(F)(F)F)cc3)CC2)cc1,53.9,46.8,14.8,-6.0,15.7,52.0,29.8,13.4,-29.1
Cc1noc(C)c1NC(=O)Nc1ccc2c(c1)C(=O)N([C@H](C)CO)C[C@@H](C)[C@H](CN(C)Cc1ccc(C(=O)Nc3ccccc3N)cc1)O2,.,.,-7.5,.,.,.,.,.,.
C[C@@H]1CN([C@H](C)CO)C(=O)c2cc(NC(=O)c3ccccc3)ccc2O[C@@H](C)CCCCO[C@@H]1CN(C)C(=O)CCC(F)(F)F,.,.,-14.3,.,.,.,.,.,.
COc1ccc(C(=O)Nc2cccc(/C(C)=N\NC(=O)c3ccoc3C)c2)cc1OC,-25.4,.,-56.9,.,32.9,-3.5,.,.,.
CCNc1nc2c(c(=O)n(C)c(=O)n2C)n1Cc1ccc(Cl)cc1,78.7,48.7,22.9,9.8,28.4,70.7*,61.5*,31.5*,40.5*
CCOc1ccc(S(=O)(=O)NCc2ccncc2)cc1NC(=O)c1ccccc1,72.5,23.8,25.9,13.0,48.1,62.5*,66.0*,27.6*,0.6
Cc1cc(C)cc(OCC(O)CN2CCN(Cc3ccc4c(c3)OCO4)CC2)c1 (stereo not drawn),16.7,0.7,28.6,-25.5,19.0,64.3*,26.9,10.4,-49.9
COC(=O)C12OCC34C(CC5C(C)=C(O)C(=O)CC5(C)C3C(O)C1O)OC(=O)C(OC(=O)C=C(C)C)C24 (stereo not drawn),99.1*,.,98.9*,.,.,91.1*,95.0*,76.3*,104.6*
O=C(/C=C/c1cccc2ccccc12)c1ccncc1,62.2,31.8,2.5,52.4,.,52.3,47.0*,36.6*,15.5
CC1(C)C2CCC1(C)C(OCC[N+](C)(C)CC(=O)OC1CCCCC1)C2 (stereo not drawn),65.5,46.6,50.8,24.6,39.9,78.8*,74.8*,32.2*,22.4
C[C@@H]1CN([C@H](C)CO)C(=O)Cc2cc(N(C)C)ccc2O[C@@H]1CN(C)S(=O)(=O)c1ccccc1,.,.,-8.1,.,.,.,.,.,.
CCN(C(=O)CSc1nnc(-c2ccncc2)n1Cc1ccccc1)C1CCS(=O)(=O)C1 (stereo not drawn),4.0,-2.1,-2.3,-10.4,-24.2,58.2*,15.3,18.7,-5.6
CCc1c(C)nc2cc(-c3ccc(OC)c(OC)c3)nn2c1N1CCCC1,26.2,10.1,.,60.8,23.1,54.4,55.2*,32.9*,5.8
CCNc1nc(CSc2ccccc2)nc2sc(C)c(C)c12,9.2,9.2,22.5,42.6,-14.1,68.9*,25.8,23.9,-26.9

# Assay outcomes as filed in PubChem BioAssay.
